# Activity calls are given as the source filed them.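 The calls were made as follows: active = inhibition above 50% of the enzyme in parasite cell lysate; inactive = the rest.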
# Experiment: malaria lysate leucine aminopeptidase inhibition – cell lysate, fluorescence, Plasmodium falciparum lysate, powder samples, late-stage follow-up (AID 492973)
# Settings: P. falciparum cell lysate, H-Leu-NHMec fluorescence; at 5 µM; hits give high values
row,SMILES,inhibition
1,COC(=O)c1c(NC(=O)[C@H]2CCCC[C@H]2C(=O)O)sc2c1CCCCC2,65% (active)
2,O=C(CSc1nccc(=O)[nH]1)Nc1ccc(Br)c(Cl)c1,43% (inactive)
3,Cc1cc(C(=O)COC(=O)c2ccc[nH]c2=O)c(C)n1-c1ccccc1,36% (inactive)
4,CCOC(=O)c1c(NC(=O)[C@@H]2C3CCC(O3)[C@@H]2C(=O)O)sc(C)c1-c1ccc(C)cc1 (stereo not given in full),29% (inactive)
5,C=CCn1c(SCC(=O)Nc2cccc3ccccc23)nc(O)c(CC)c1=O,31% (inactive)
6,Cc1ccc(Nc2nnc(SCc3cc(=O)n4ccsc4n3)s2)c(C)c1,22% (inactive)
7,CCOc1ccc(NC(=O)Nc2cccs2)cc1,48% (inactive)
8,CCOC(=O)c1c(-c2ccc(C)cc2)csc1NC(=O)[C@H]1CC=CC[C@H]1C(=O)O,48% (inactive)
9,N#Cc1c(NC(=O)[C@@H]2C3C=CC(C3)[C@@H]2C(=O)O)sc2c1CCCCC2 (stereo not given in full),30% (inactive)
10,O=C(CSc1nc(O)cc(=O)n1-c1ccccc1)Nc1ccc2c3c(cccc13)CC2,22% (inactive)
11,CCc1ccc(NC(=O)[C@H]2CC=CC[C@H]2C(=O)O)cc1,22% (inactive)
12,Cc1ccc(-n2c(C)cc(C(=O)COC(=O)c3ccc[nH]c3=O)c2C)cc1,43% (inactive)
13,CCCCc1c(O)nc(SCC(=O)Nc2ccc3c(c2)CCC3)[nH]c1=O,21% (inactive)
14,O=C(Nc1cccc(Cl)c1)[C@H]1CC=CC[C@H]1C(=O)O,24% (inactive)
15,Cc1cc(C(=O)COC(=O)c2ccc[nH]c2=O)c(C)n1-c1ccc(F)cc1,32% (inactive)
16,O=C(CSc1nnc(Nc2ccccc2)s1)NN1C(=O)NC2(CCCCC2)C1=O,57% (active)
17,CCc1ccc(Nc2nnc(SC3CCOC3=O)s2)cc1 (stereo not given),43% (inactive)
18,COc1cc(NC(=O)CSc2nc3cc(C)ccc3cc2C)c(C(=O)O)cc1OC,64% (active)
19,COc1ccc(NC(=O)CSc2nc(O)cc(=O)n2C)cc1,29% (inactive)
20,COC(=O)c1c(-c2ccc(C)cc2)csc1NC(=O)[C@H]1CC=CC[C@H]1C(=O)O,58% (active)
21,COc1cc(NC(=O)CSc2nc3c(C)ccc(C)c3cc2C)c(C(=O)O)cc1OC,74% (active)
22,O=C(O)Cc1ccc(NC(=O)Nc2ccc(Br)cc2)cc1,41% (inactive)
23,COc1ccc(NC(=O)CSC2=NC(=O)CC(C)=N2)cc1,27% (inactive)
24,CCn1c2ccccc2c2cc(NC(=O)CSc3nccc(=O)[nH]3)ccc21,49% (inactive)
25,Cc1ccc(Nc2nnc(SC3CCOC3=O)s2)cc1 (stereo not given),57% (active)
